Reference: PubChem BioAssay (NCI)
This is part of a sample that, as a whole, favours compounds with a hit. Of some 83,000 tested, about 20% had one in any assay.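 Values shown are percent growth following 48 h exposure of cells in 96-well plates to a single concentration of compound; below 10 was considered active.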 Calls of active or inactive are those of the source.

How the values were obtained:
Assay in all cases: NCI-60 one-dose screen, 48 h (100 = growth as untreated, 0 = no growth, -100 = all killed)
NCI-H23 lung = tested on: NCI-H23 lung
NCI-H226 lung = tested on: NCI-H226 lung
NCI-H322M lung = tested on: NCI-H322M lung
HOP-62 NSCLC = tested on: HOP-62 NSCLC
NCI-H460 lung = tested on: NCI-H460 lung
HOP-92 NSCLC = tested on: HOP-92 NSCLC
NCI-H522 lung = tested on: NCI-H522 lung
A549/ATCC NSCLC = tested on: A549/ATCC NSCLC
786-0 renal = tested on: 786-0 renal
COLO 205 colon = tested on: COLO 205 colon
DU-145 prostate = tested on: DU-145 prostate
K-562 leukemia = tested on: K-562 leukemia
MALME-3M melanoma = tested on: MALME-3M melanoma
MDA-MB-231 breast = tested on: MDA-MB-231 breast
RXF 393 renal = tested on: RXF 393 renal
SF-268 CNS = tested on: SF-268 CNS
SF-295 CNS = settings: 10 µM unless noted
SF-539 CNS = tested on: SF-539 CNS
UACC-257 melanoma = tested on: UACC-257 melanoma
M14 melanoma = tested on: M14 melanoma

Measured: growth

COc1cc(/C=C\[N+](=O)[O-])ccc1OCc1ccccc1
inactive: NCI-H23 lung; 10 µM unless noted 34.6% | NCI-H226 lung; 10 µM unless noted 105% | NCI-H322M lung; 10 µM unless noted 94.5% | HOP-62 NSCLC; 10 µM unless noted 30.7% | NCI-H460 lung; 10 µM unless noted 62.4% | HOP-92 NSCLC; 10 µM unless noted 66.3% | NCI-H522 lung; 10 µM unless noted 73.5% | A549/ATCC NSCLC; 10 µM unless noted 64.7% | COLO 205 colon; 10 µM unless noted 32.7% | DU-145 prostate; 10 µM unless noted 44.3% | MALME-3M melanoma; 10 µM unless noted 77.9% | MDA-MB-231 breast; 10 µM unless noted 12.5% | SF-268 CNS; 10 µM unless noted 19.4% | SF-295 CNS 48.7% | SF-539 CNS; 10 µM unless noted 30.8% | UACC-257 melanoma; 10 µM unless noted 61.8% | M14 melanoma; 10 µM unless noted 15.5%
active: 786-0 renal; 10 µM unless noted -17.4% | K-562 leukemia; 10 µM unless noted 0.133% | RXF 393 renal; 10 µM unless noted -86.1%

CC(=O)OCC1OC([S-])C(OC(C)=O)C(OC(C)=O)C1OC(C)=O.[Au+].c1ccc(CN2[CH-]N(Cc3ccccc3)C(c3ccccc3)=C2c2ccccc2)cc1
inactive: NCI-H226 lung; 10 µM 92.1% | NCI-H322M lung; 4.75 µM 20.8% | NCI-H322M lung; 10 µM 57.5% | HOP-62 NSCLC; 10 µM 45.1% | NCI-H460 lung; 10 µM 29.2% | A549/ATCC NSCLC; 10 µM 59.2% | COLO 205 colon; 10 µM 13.6% | DU-145 prostate; 4.75 µM 10.1% | DU-145 prostate; 10 µM 11.3% | SF-539 CNS; 4.75 µM 14.3% | SF-539 CNS; 10 µM 41.8% | UACC-257 melanoma; 10 µM 20.6%
active: NCI-H23 lung; 4.75 µM 3.45% | NCI-H23 lung; 10 µM 2.04% | NCI-H226 lung; 4.75 µM 9.99% | HOP-62 NSCLC; 4.75 µM -12.6% | NCI-H460 lung; 4.75 µM 1.76% | HOP-92 NSCLC; 4.75 µM -24% | HOP-92 NSCLC; 10 µM -9.45% | NCI-H522 lung; 4.75 µM -68.7% | NCI-H522 lung; 10 µM -27.9% | A549/ATCC NSCLC; 4.75 µM 8.63% | 786-0 renal; 4.75 µM -33.7% | 786-0 renal; 10 µM -72.1% | COLO 205 colon; 4.75 µM -75.6% | K-562 leukemia; 4.75 µM -15.1% | K-562 leukemia; 10 µM -6.23% | MALME-3M melanoma; 4.75 µM -20.1% | MALME-3M melanoma; 10 µM -49% | MDA-MB-231 breast; 4.75 µM -43.6% | MDA-MB-231 breast; 10 µM -55.7% | RXF 393 renal; 4.75 µM -65.4% | RXF 393 renal; 10 µM -75% | SF-268 CNS; 4.75 µM -6.05% | SF-268 CNS; 10 µM -36% | UACC-257 melanoma; 4.75 µM -17.4% | M14 melanoma; 4.75 µM 8.95% | M14 melanoma; 10 µM -12%

COC(=O)[C@@H](C)C[C@H](Cc1ccccc1)NC(=O)c1cccc([C@@H](C[C@H](C(C)C)N(C)C(=O)[C@@H](NC(=O)[C@H]2CCCCN2C)C2CC2)OC(C)=O)n1
inactive: NCI-H23 lung; 10 µM unless noted 21% | NCI-H226 lung; 10 µM unless noted 22.8% | NCI-H322M lung; 10 µM unless noted 39.4% | 786-0 renal; 10 µM unless noted 20.8% | MALME-3M melanoma; 10 µM unless noted 67.1% | RXF 393 renal; 10 µM unless noted 23.4% | SF-268 CNS; 10 µM unless noted 18.6% | UACC-257 melanoma; 10 µM unless noted 36.4%
active: HOP-62 NSCLC; 10 µM unless noted 3.33% | NCI-H460 lung; 10 µM unless noted 7.3% | HOP-92 NSCLC; 10 µM unless noted 5.28% | NCI-H522 lung; 10 µM unless noted -11.3% | A549/ATCC NSCLC; 10 µM unless noted 7.97% | COLO 205 colon; 10 µM unless noted -69% | DU-145 prostate; 10 µM unless noted 3.09% | K-562 leukemia; 10 µM unless noted 6.15% | MDA-MB-231 breast; 10 µM unless noted -20.4% | SF-295 CNS 3.47% | SF-539 CNS; 10 µM unless noted -15% | M14 melanoma; 10 µM unless noted 1.47%
